Assay results published in PubChem BioAssay (EPA / NIEHS).
The source made the active and inactive calls. Rule for the calls: active = hit-call score of the fitted dose curve at least 0.9, where 1 is the maximum; inactive = score below 0.9.

Columns and labels:
[1] = CEETOX_H295R_ESTRADIOL: CeeTox H295R High-throughput Steroidogenesis Assay for Estradiol (AID 2283440); details: actives raise or lower the signal;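 note: estradiol secreted into medium quantified by LC-MS/MS after dansyl derivatisation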
Procedure, shortened: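 Readout is estradiol in conditioned medium, quantified by reverse-phase HPLC-MS/MS against a 7-point standard curve. Cells: H295R, forskolin-stimulated, then dosed 48 h in 0.1% DMSO; activity fitted in both directions relative to DMSO.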

[2] = CEETOX_H295R_ESTRONE: CeeTox H295R High-throughput Steroidogenesis Assay for Estrone (AID 2283441); details: actives raise or lower the signal;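 for AC50: human adrenal H295R cells prestimulated with forskolin for two days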
Procedure, shortened: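 Estrone secreted into medium quantified by LC-MS/MS after dansyl chloride derivatization, following 48 h chemical exposure (0.1% DMSO final) of forskolin-prestimulated (10 uM, 48 h) H295R cells; gain or loss fitted against DMSO; MTT viability in same wells.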

[3] = CEETOX_H295R_PROG: CeeTox H295R High-throughput Steroidogenesis Assay for Progesterone (PROG) (AID 2283442); details: actives raise or lower the signal
Procedure, shortened: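 Measured analyte is progesterone secreted by H295R cells at 48 h of chemical treatment, following 10 uM forskolin priming. Quantitation used HPLC-MS/MS against a 7-point standard curve; cytotoxicity was checked by MTT absorbance.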

[4] = CEETOX_H295R_TESTO: CeeTox H295R High-throughput Steroidogenesis Assay for Testosterone (TESTO) (AID 2283457); details: actives raise or lower the signal
Procedure, shortened: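 Steroidogenesis in H295R cells following OECD 456 with minor changes; 48 h exposure. Medium testosterone by HPLC-MS/MS, DMSO as baseline, with MTT viability run in parallel.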

[5] = CEETOX_H295R_DOC: CeeTox H295R High-throughput Steroidogenesis Assay for DOC (AID 2283439); details: actives raise or lower the signal
Procedure, shortened: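 11-Deoxycorticosterone quantified in medium by MTBE extraction and HPLC-MS/MS after 48 h chemical exposure (0.1% DMSO) of forskolin-primed (10 uM, 48 h) H295R cells. Same-well MTT viability; data fitted bidirectionally against DMSO.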

[6] = read-out: Tumor necrosis factor receptor superfamily member 6 (Homo sapiens) (UniProt P25445); test: LTEA_HepaRG_FAS: Life Technologies and Expression Analysis (LTEA) Assay for Fas cell surface death receptor (FAS) using HepaRG (AID 2283447); details: mRNA level, 48 h; actives raise or lower the signal
Procedure, shortened: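 Differentiated human HepaRG cells, pre-cultured 48 h, were exposed in duplicate for 48 h to 8-point half-log concentrations (top 100 uM, 0.5% DMSO) in serum-free induction medium; FAS mRNA measured by qRT-PCR, normalized to ACTB/GAPDH/POLR2A, bidirectional fit versus DMSO.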

[7] = read-out: Cyclin D2 (CCND2), CCND2 (gene 894); test: LTEA_HepaRG_CCND2: Life Technologies and Expression Analysis (LTEA) Assay for Cyclin D2 (CCND2) using HepaRG (AID 2283449); details: mRNA level, 48 h; actives raise or lower the signal;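 note: CCND2 transcript measured by TaqMan qRT-PCR and normalised to three housekeeping genes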
Procedure, shortened: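 In this HepaRG study, an eight-point concentration series (max 100 uM, 0.5% DMSO) is applied for 48 h. CCND2 mRNA change is derived by qRT-PCR normalised to ACTB, GAPDH and POLR2A.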

[8] = read-out: Cyclin Dependent Kinase Inhibitor 1A (CDKN1A), CDKN1A (gene 1026); test: LTEA_HepaRG_CDKN1A: Life Technologies and Expression Analysis (LTEA) Assay for Cyclin Dependent Kinase Inhibitor 1A (CDKN1A) using HepaRG (AID 2283450); details: mRNA level, 48 h; actives raise or lower the signal
Procedure, shortened: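 Gain or loss of CDKN1A transcript is scored by bidirectional fitting against 0.5% DMSO vehicle. Human HepaRG cultures receive chemicals for 48 h across an 8-point series peaking at 100 uM; expression comes from qRT-PCR.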

[9] = read-out: Cyclin D1 (CCND1), CCND1 (gene 595); test: LTEA_HepaRG_CCND1: Life Technologies and Expression Analysis (LTEA) Assay for Cyclin D1 (CCND1) using HepaRG (AID 2283451); details: mRNA level, 48 h; actives raise or lower the signal;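 for AC50: TaqMan qRT-PCR transcript level normalised to ACTB GAPDH and POLR2A housekeeping genes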
Procedure, shortened: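 Expression change is measured by qRT-PCR in HepaRG cells after 48 h treatment across eight concentrations topping at 100 uM, with duplicate wells and DMSO (0.5%) serving as baseline for bidirectional fitting.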

[10] = read-out: catalase (CAT), CAT (gene 847); test: LTEA_HepaRG_CAT: Life Technologies and Expression Analysis (LTEA) Assay for catalase (CAT) using HepaRG (AID 2283452); details: mRNA level, 48 h; actives raise or lower the signal
Procedure, shortened: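 Differentiated HepaRG cells in serum-free induction medium were dosed 48 h in duplicate, eight half-log concentrations from 100 uM in 0.5% DMSO. Transcript measured by TaqMan qRT-PCR, normalised to ACTB/GAPDH/POLR2A, fitted bidirectionally against DMSO.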

[11] = read-out: flavin-containing dimethylaniline monooxygenases 3 (FMO3), FMO3 (gene 2328); test: LTEA_HepaRG_FMO3: Life Technologies and Expression Analysis (LTEA) Assay for flavin-containing dimethylaniline monooxygenases 3 (FMO3) using HepaRG (AID 2283453); details: mRNA level, 48 h; actives raise or lower the signal;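 for AC50: FMO3 transcript by TaqMan qRT-PCR normalized to ACTB GAPDH and POLR2A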
Procedure, shortened: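 FMO3 transcript quantified by TaqMan qRT-PCR against three housekeeping genes after 48 h chemical exposure of HepaRG cells. Eight-point half-log series, top 100 uM, 0.5% DMSO vehicle; phenobarbital 1mM induction control; up- or down-regulation fitted.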

[12] = read-out: Cytochrome P450 (CYP1A1), CYP1A1 (gene 1543); test: LTEA_HepaRG_CYP1A1: Life Technologies and Expression Analysis (LTEA) Assay for Cytochrome P450 (CYP1A1) using HepaRG (AID 2283454); details: mRNA level, 48 h; actives raise or lower the signal
Procedure, shortened: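 Using HepaRG cultures with 0.5% DMSO as vehicle, eight-concentration exposures (max 100 uM) lasted 48 h. Transcript levels were measured by TaqMan qRT-PCR and normalized to ACTB, GAPDH and POLR2A.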

[13] = read-out: CFLAR gene, CFLAR (gene 8837); test: LTEA_HepaRG_CFLAR: Life Technologies and Expression Analysis (LTEA) Assay for CFLAR gene using HepaRG (AID 2283455); details: mRNA level, 48 h; actives raise or lower the signal
Procedure, shortened: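 Gain- or loss-of-signal changes in CFLAR transcript were fitted bidirectionally relative to 0.5% DMSO. Cells (HepaRG, duplicate wells) were dosed for 48 h across eight half-log concentrations topping at 100 uM; quantitation by TaqMan qRT-PCR.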

[14] = read-out: Forkhead box O1 (FOXO1), FOXO1 (gene 2308); test: LTEA_HepaRG_FOXO1: Life Technologies and Expression Analysis (LTEA) Assay for Forkhead box O1 (FOXO1) using HepaRG (AID 2283456); details: mRNA level, 48 h; actives raise or lower the signal
Procedure, shortened: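 Using one lot of HepaRG hepatic cells kept in 0.5% DMSO, the team applied test chemicals in duplicate, half-log dilutions from 100 uM, for 48 h. Expression, normalised to ACTB/GAPDH/POLR2A, was compared with vehicle in either direction.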

[15] = read-out: growth arrest and DNA damage 45 (GADD45A), GADD45A (gene 1647); test: LTEA_HepaRG_GADD45A: Life Technologies and Expression Analysis (LTEA) Assay for growth arrest and DNA damage 45 (GADD45A) using HepaRG (AID 2283458); details: mRNA level, 48 h; actives raise or lower the signal
Procedure, shortened: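 GADD45A expression was measured by TaqMan qRT-PCR against three housekeeping genes (ACTB, GAPDH, POLR2A) after 48 h treatment of HepaRG cells. Eight-point half-log series up to 100 uM in 0.5% DMSO, run in duplicate.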

[16] = read-out: Forkhead box O3 (FOXO3), FOXO3 (gene 2309); test: LTEA_HepaRG_FOXO3: Life Technologies and Expression Analysis (LTEA) Assay for Forkhead box O3 (FOXO3) using HepaRG (AID 2283459); details: mRNA level, 48 h; actives raise or lower the signal
Procedure, shortened: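 Gene-expression endpoint: FOXO3 transcript level by qRT-PCR in HepaRG cultures treated 48 h with chemicals up to 100 uM (half-log, 0.5% DMSO vehicle).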

[17] = read-out: ABC Transporter (ABCB1), ABCB1 (gene 5243); test: LTEA_HepaRG_ABCB1: Life Technologies and Expression Analysis (LTEA) Assay for ABC Transporter (ABCB1) using HepaRG (AID 2283460); details: mRNA level, 48 h; actives raise or lower the signal
Procedure, shortened: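 Human liver HepaRG line treated 48 h with up to 100 uM compound (eight half-log points, 0.5% DMSO); ABCB1 mRNA change fitted bidirectionally against DMSO controls.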

[18] = read-out: growth arrest and DNA damage 45 (GADD45B), GADD45B (gene 4616); test: LTEA_HepaRG_GADD45B: Life Technologies and Expression Analysis (LTEA) Assay for growth arrest and DNA damage 45 (GADD45B) using HepaRG (AID 2283461); details: mRNA level, 48 h; actives raise or lower the signal
Procedure, shortened: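 Human HepaRG monolayers receive chemicals for 48 h at eight half-log concentrations, highest 100 uM, in 0.5% DMSO. Expression is measured by TaqMan qRT-PCR and normalized to ACTB, GAPDH and POLR2A.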

[19] = read-out: ABC Transporter (ABCC3), ABCC3 (gene 8714); test: LTEA_HepaRG_ABCC3: Life Technologies and Expression Analysis (LTEA) Assay for ABC Transporter (ABCC3) using HepaRG (AID 2283462); details: mRNA level, 48 h; actives raise or lower the signal
Procedure, shortened: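 Transcriptional change of ABCC3 in HepaRG after 48 h treatment, determined by qRT-PCR normalized to endogenous controls. Concentrations spanned eight half-log steps to 100 uM in 0.5% DMSO.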

[20] = read-out: Fatty acid synthase (Homo sapiens) (UniProt P49327); test: LTEA_HepaRG_FASN: Life Technologies and Expression Analysis (LTEA) Assay for Fatty Acid Synthase (FASN) using HepaRG (AID 2283448); details: mRNA level, 48 h; actives raise or lower the signal
Procedure, shortened: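 FASN transcript measured by TaqMan qRT-PCR, normalised to three housekeeping genes, after 48 h chemical exposure of HepaRG cells. Eight-point half-log series from 100 uM in 0.5% DMSO, duplicates; gain or loss fitted against vehicle.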

Measured: AC50

Chain of Fatty acid synthase (Homo sapiens) (P49327 whole entry, looked up): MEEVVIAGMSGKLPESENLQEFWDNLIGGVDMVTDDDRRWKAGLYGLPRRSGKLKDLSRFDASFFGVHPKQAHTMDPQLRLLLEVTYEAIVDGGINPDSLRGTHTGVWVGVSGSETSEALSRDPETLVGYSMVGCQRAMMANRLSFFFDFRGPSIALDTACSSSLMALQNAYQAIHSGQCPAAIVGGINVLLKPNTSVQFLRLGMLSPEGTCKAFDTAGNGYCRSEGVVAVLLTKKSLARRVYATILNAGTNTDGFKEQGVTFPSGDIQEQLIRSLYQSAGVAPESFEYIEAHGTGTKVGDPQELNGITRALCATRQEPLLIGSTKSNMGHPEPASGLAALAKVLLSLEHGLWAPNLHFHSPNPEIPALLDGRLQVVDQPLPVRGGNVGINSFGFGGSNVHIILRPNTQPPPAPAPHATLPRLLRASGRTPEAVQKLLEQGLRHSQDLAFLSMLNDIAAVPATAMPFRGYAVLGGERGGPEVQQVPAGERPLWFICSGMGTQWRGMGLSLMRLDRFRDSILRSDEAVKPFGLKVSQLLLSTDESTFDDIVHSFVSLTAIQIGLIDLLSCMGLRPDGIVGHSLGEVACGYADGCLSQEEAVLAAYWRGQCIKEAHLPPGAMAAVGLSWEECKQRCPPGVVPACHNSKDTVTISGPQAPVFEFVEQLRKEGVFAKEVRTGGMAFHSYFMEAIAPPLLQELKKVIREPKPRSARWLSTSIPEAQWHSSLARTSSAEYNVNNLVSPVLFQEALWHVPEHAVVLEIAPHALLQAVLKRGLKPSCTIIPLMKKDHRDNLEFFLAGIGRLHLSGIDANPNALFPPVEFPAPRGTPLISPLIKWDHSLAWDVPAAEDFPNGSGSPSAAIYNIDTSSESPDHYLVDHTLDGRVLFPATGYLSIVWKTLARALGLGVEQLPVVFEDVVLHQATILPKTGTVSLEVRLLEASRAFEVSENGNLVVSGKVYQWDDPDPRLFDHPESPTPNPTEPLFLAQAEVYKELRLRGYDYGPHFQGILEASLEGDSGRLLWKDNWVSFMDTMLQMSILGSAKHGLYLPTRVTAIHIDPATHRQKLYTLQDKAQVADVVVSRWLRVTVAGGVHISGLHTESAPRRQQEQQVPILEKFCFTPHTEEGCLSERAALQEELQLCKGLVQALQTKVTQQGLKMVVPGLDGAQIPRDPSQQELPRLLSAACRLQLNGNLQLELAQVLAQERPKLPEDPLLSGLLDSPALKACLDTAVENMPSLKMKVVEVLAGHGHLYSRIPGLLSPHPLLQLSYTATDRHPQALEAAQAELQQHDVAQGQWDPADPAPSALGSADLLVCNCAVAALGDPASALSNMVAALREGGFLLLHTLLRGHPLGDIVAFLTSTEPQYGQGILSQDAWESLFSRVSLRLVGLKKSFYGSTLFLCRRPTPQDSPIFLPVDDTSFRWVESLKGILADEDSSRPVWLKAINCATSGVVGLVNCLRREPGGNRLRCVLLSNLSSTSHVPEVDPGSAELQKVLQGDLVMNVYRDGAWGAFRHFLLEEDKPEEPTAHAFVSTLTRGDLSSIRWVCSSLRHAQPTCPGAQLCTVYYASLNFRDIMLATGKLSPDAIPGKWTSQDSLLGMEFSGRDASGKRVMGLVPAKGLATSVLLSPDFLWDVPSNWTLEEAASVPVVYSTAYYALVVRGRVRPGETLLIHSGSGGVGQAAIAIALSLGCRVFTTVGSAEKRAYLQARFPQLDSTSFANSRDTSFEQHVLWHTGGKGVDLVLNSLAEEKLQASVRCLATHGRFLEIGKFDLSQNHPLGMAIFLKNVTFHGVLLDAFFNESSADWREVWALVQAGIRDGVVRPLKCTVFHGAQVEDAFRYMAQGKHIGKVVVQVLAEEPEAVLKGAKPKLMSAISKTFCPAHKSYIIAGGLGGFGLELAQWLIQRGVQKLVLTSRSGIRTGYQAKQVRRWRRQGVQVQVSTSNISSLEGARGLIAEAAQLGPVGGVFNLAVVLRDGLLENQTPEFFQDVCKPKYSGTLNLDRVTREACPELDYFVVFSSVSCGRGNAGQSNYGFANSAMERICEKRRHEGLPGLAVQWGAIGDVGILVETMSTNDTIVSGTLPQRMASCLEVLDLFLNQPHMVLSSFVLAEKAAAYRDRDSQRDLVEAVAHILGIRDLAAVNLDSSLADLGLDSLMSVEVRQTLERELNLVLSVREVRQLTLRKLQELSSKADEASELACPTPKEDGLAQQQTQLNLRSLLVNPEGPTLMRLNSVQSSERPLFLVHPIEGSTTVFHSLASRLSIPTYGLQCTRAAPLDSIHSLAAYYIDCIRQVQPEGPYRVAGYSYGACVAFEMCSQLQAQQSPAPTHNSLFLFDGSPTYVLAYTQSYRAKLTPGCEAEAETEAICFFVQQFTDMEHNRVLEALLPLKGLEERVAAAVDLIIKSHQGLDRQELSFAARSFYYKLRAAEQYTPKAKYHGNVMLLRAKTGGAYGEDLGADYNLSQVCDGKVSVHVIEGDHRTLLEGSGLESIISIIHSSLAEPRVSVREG

OCc1c[nH]c2ccccc12
inactive: [1] | [2] | [3] | [4]

COc1cc2c(c(OC)c1OC)-c1ccc(OC)c(=O)cc1[C@@H](NC(C)=O)CC2
active: [6] 79.9 nM | [9] 17.8 nM | [10] 77.2 nM | [11] 47.7 nM | [12] 57.5 nM | [13] 66.3 nM | [14] 30.9 nM | [17] 79.7 nM | [19] 196 nM
not listed: [20]
inactive: all other assays above

CCCCC(CC)C(=O)OCCOCCOCCOC(=O)C(CC)CCCC (centres undefined)
not listed: [7] | [20]
inactive: all other assays above

O=C(O)c1cccc(C(=O)O)c1
not listed: [1] | [2] | [3] | [4] | [5] | [12]
inactive: all other assays above

NNC(=O)c1ccncc1
active: [12] 22000 nM
not listed: [1] | [2] | [3] | [4] | [5]
inactive: all other assays above

C[C@@H](Oc1ccc(CNC(=O)c2cccnc2Oc2ccc3c(c2)OCO3)c(F)c1)C(=O)O
active: [2] 128 nM
not listed: [4] | [12]
inactive: all other assays above

c1ccc2c(c1)-c1cccc3c1c-2cc1ccccc13
active: [5] 1840 nM | [9] 5320 nM | [10] 15100 nM | [11] 18400 nM | [13] 10600 nM | [14] 5040 nM | [16] 4900 nM | [17] 15500 nM | [18] 11300 nM | [19] 21000 nM
inactive: [1] | [2] | [6] | [7] | [8] | [15]
